PubChem BioAssay
Unmarked numbers belong to inactive results. For some of these results: Results with a measured potency or affinity are listed apart. Activity calls are given as the source filed them. Unless noted, no rule for the calls is given here.

Experiments:
[1] = antimalarial activity against Dd2 strain (AID 2302;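 active = growth inhibition above 50% at the single 2 µM test dose, taken to imply half-maximal potency below 2 µM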;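 also: 0% = DMSO untreated growth and 100% = chloroquine plus artemisinin killed control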); conditions: P. falciparum Dd2 in RBCs, LDH growth readout, 72 h; at 2 µM; hits give high values
[2] = HepG2 cytotoxicity, primary screen, cytotoxicity control for P. falciparum antimalarial project, cell-based, ATP luminescence (AID 2303;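 active = inhibition above 50%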;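 also: 0% = DMSO wells and 100% = digitonin-killed cells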); conditions: HepG2 viability, 24-48 h, at 10 µM, hits give high values
[3] = molecular target: L-lactate dehydrogenase (Plasmodium falciparum (isolate CDC / Honduras)) (UniProt Q27743); assay: PfLDH activity inhibition – cell lysate, 3D7 strain, counter-screen for P. falciparum growth inhibition project (AID 2304);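 also: 0% = vehicle and 100% = reference inhibitor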; conditions: P. falciparum 3D7 crude extract, LDH APAD/NBT absorbance; at 2 µM; hits give high values
[4] = inhibition of 3D7 malaria parasite growth – strain 3D7 (AID 2306);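 also: 0% = DMSO wells and 100% = chloroquine plus artemisinin control wells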; conditions: P. falciparum 3D7 erythrocytic growth, LDH absorbance, 72 h; at 2 µM; hits give high values
[5] = molecular target: Calcium-dependent protein kinase 1 (Plasmodium falciparum (isolate 3D7)) (UniProt P62344); assay: PfCDPK1 kinase inhibitors, biochemical, TCAMS library (AID 1159585; cut-off not given, nearly all actives have IC50 up to about 0.98 µM;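 also: inhibitors leave more ATP so luminescence rises with inhibition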); conditions: recombinant PfCDPK1, Kinase-Glo ATP depletion luminescence
[6] = molecular target: Plasmodium falciparum protein kinase 6 (PK6, PF3D7_1337100) (UniProt Q8IDW1); assay: PfPK6 kinase inhibitors, biochemical, TCAMS library (AID 1159586); conditions: recombinant PfPK6, Kinase-Glo ATP depletion luminescence
[7] = molecular target: Protein kinase 7 (PK7), Plasmodium falciparum 3D7 (PF3D7_0213400) (UniProt Q7YTF7); assay: inhibition of Plasmodium PK7 catalytic activity – biochemical, TCAMS antimalarial set, Kinase-Glo luminescence (AID 1159587); conditions: recombinant PfPK7, Kinase-Glo ATP depletion luminescence
[8] = molecular target: Calcium-dependent protein kinase 4 (Plasmodium falciparum (isolate 3D7)) (UniProt Q8IBS5); assay: PfCDPK4 kinase inhibitors, biochemical, TCAMS library (AID 1159588; cut-off not given, nearly all actives have IC50 up to about 0.91 µM); conditions: recombinant PfCDPK4, Kinase-Glo ATP depletion luminescence
Calcium-dependent protein kinase 4 (Plasmodium falciparum (isolate 3D7)), sequence (Q8IBS5 whole entry, looked up): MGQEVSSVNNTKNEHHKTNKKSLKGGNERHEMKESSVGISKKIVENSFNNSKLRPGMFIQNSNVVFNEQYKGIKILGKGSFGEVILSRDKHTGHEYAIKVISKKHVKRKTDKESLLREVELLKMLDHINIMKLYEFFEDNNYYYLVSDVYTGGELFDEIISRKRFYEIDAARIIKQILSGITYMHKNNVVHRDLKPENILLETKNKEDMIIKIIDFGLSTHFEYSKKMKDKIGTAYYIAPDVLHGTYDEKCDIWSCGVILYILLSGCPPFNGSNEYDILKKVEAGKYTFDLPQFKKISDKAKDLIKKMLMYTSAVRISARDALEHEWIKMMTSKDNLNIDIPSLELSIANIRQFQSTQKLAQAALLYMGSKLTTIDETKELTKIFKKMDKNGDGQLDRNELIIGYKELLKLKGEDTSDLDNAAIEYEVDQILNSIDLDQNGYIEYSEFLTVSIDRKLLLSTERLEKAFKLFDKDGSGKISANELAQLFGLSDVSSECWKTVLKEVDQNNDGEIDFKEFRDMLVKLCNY

L-lactate dehydrogenase (Plasmodium falciparum (isolate CDC / Honduras)), sequence (Q27743 whole entry, looked up): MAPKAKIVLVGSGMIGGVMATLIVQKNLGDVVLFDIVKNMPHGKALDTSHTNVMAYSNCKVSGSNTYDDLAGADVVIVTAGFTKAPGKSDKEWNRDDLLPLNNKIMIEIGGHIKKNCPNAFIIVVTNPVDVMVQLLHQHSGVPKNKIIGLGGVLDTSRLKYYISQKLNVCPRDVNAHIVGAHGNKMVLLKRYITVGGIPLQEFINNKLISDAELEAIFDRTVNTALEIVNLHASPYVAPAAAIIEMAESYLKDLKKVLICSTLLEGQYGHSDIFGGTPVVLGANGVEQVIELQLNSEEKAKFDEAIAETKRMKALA
Plasmodium falciparum protein kinase 6 (PK6, PF3D7_1337100), sequence (Q8IDW1 1-305): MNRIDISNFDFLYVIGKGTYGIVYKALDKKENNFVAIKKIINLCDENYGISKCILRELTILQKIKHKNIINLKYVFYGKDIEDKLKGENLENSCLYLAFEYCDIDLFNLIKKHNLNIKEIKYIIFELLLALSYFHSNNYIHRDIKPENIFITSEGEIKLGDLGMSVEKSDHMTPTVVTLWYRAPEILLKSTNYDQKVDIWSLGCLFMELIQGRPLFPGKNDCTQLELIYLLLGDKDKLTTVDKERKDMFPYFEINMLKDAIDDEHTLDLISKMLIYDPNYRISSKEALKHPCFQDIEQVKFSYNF
Protein kinase 7 (PK7), Plasmodium falciparum 3D7 (PF3D7_0213400), sequence (Q7YTF7 1-343): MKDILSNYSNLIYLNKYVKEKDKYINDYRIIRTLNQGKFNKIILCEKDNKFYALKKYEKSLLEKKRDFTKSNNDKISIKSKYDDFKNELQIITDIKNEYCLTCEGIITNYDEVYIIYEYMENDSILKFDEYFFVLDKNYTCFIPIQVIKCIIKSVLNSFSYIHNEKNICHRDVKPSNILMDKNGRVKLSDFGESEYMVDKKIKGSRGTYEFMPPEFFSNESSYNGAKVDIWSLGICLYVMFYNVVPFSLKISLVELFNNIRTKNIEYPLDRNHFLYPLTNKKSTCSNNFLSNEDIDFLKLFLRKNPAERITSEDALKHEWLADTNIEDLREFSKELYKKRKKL
Calcium-dependent protein kinase 1 (Plasmodium falciparum (isolate 3D7)), sequence (P62344 whole entry, looked up): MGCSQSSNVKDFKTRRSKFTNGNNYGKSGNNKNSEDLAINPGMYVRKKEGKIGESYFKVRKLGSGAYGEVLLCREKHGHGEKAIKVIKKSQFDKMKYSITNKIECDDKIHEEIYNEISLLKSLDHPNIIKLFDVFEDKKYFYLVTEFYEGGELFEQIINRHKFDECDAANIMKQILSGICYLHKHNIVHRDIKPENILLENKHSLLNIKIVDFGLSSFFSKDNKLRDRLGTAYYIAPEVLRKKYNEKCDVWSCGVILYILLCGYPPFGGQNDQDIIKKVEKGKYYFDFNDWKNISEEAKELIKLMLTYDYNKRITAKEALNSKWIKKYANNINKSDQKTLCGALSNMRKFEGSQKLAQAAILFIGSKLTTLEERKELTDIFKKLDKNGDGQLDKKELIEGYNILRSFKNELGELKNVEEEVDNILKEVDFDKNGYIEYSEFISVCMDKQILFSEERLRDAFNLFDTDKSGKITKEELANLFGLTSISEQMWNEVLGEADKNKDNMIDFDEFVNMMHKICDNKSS

Compound | growth inhibition [1] | inhibition [2] | inhibition [3] [%] | growth inhibition [4] | outcome [5] | outcome [6] | outcome [7] | outcome [8]
CC1(C)N=C(N)N=C(N)N1OCc1cc(Cl)c(CON2C(N)=NC(N)=NC2(C)C)cc1Cl | 77% (active) | 21% | 3 | 94% (active) | inactive | inactive | inactive | inactive
Cc1ccc([C@@H]2CC(=O)CC(c3ccccn3)[C@H]2[N+](=O)[O-])cc1 (stereo partly drawn) | 2% | 5% | -1 | 97% (active) | inactive | inactive | inactive | inactive
Cc1ccc(C)c(NC(=O)Nc2ccc(Nc3nc(C)cc(N4CCOCC4)n3)cc2)c1 | 48% | 88% (active) | 0 | 98% (active) | inactive | inactive | inactive | inactive
COc1ccc(N2C(N)=NC(N)=NC2(C)C)cc1 | 29% | 0% | 4 | 94% (active) | inactive | inactive | inactive | inactive
Cc1ccc(Nc2nccc(NCC(O)c3cccc(F)c3)n2)cc1 (stereo not drawn) | 26% | 24% | -7 | 95% (active) | inactive | inactive | inactive | inactive
C=C(NC(=O)c1cc(C)cc(C)c1)C(=O)OC | -2% | 21% | -3 | 95% (active) | inactive | inactive | inactive | inactive
COc1ccc(CCNCCCCCCNCCCc2ccc(Cl)cc2)cc1OC | 2% | 36% | 1 | 96% (active) | inactive | inactive | inactive | inactive
O=C(Nc1cccc(-c2ccc(-c3nc4ccc(C(F)(F)F)cc4[nH]3)cc2)c1)c1csnn1 | 93% (active) | 23% | 3 | 98% (active) | inactive | inactive | inactive | inactive
CCCCCc1ccc(NC(=O)Nc2ccc(Cn3ncc(N4CCCNCC4)c(Cl)c3=O)cc2)cc1 | 23% | 15% | 3 | 87% (active) | inactive | inactive | inactive | inactive
CCC(=O)N[C@@H]1CN[C@@H](C#Cc2cc3c(Nc4ccc(OCc5cccc(F)c5)c(Cl)c4)ncnc3s2)C1 | -5% | 46% | -3 | 82% (active) | inactive | inactive | inactive | inactive
CCCCNCc1ccc(-c2nc(CN(CCCn3ccnc3)C(=O)N[C@@H]3C[C@H]3c3ccccc3)cs2)cc1 | 34% | 21% | 3 | 100% (active) | inactive | inactive | inactive | inactive
O=c1cc(NCCCNCc2ccc(C(F)(F)F)cc2F)[nH]c2ccccc12 | 48% | 1% | 8 | 93% (active) | inactive | inactive | inactive | inactive
O=C(/C=C/c1ccc(Cl)c(Cl)c1)NCCCCCN1CCCN(C(=O)Nc2ccc(Cl)c(C(F)(F)F)c2)CC1 | 16% | 35% | 4 | 102% (active) | inactive | inactive | inactive | inactive
CCN(CC)CCNc1ccnc2[nH]c3ccc([N+](=O)[O-])cc3c12 | 76% (active) | 6% | -4 | 100% (active) | inactive | inactive | inactive | inactive
FC(F)(F)COc1ccc(CNCCCCCCNCc2ccc(OCC(F)(F)F)c3ccccc23)c2ccccc12 | 93% (active) | 99% (active) | 3 | 102% (active) | inactive | inactive | inactive | inactive
COCCNC(=O)C1CCN(C(c2ccc(Cl)cc2)c2ccc(Cl)cc2)CC1 | 73% (active) | 3% | -3 | 86% (active) | inactive | inactive | inactive | inactive
CCOC(=O)CCc1cc(F)c(F)c(OC[C@H](O)CNC(C)(C)C(O)c2ccc3ccccc3c2)c1 (stereo partly drawn) | 92% (active) | 12% | -4 | 99% (active) | inactive | inactive | inactive | inactive
COc1ccc(-c2ccc(NC(=O)c3cccc(Cl)c3)cc2)cc1CN1CCCC1 | 84% (active) | 35% | 4 | 100% (active) | inactive | inactive | inactive | inactive
CC1CN(Cc2ccc(-c3ccc(-c4nc5ccc(F)cc5[nH]4)cc3)cc2)CC(C)O1 (stereo not drawn) | 93% (active) | 40% | -1 | 96% (active) | inactive | inactive | inactive | inactive
O=C(NC1CCC(N2CCN(c3cccc(C(F)(F)F)c3)CC2)CC1)c1cc2ccccc2[nH]1 (stereo not drawn) | 22% | 23% | 0 | 99% (active) | inactive | inactive | inactive | inactive
C=CCOC(=O)N1CCC(CNCc2ccc(-c3ccc(-c4nc5ccc(C(F)(F)F)cc5[nH]4)cc3)cc2)C1 (stereo not drawn) | 98% (active) | 44% | -2 | 103% (active) | inactive | inactive | inactive | inactive

Compound | growth inhibition [1] | inhibition [2] | inhibition [3] [%] | growth inhibition [4] | outcome [5] | outcome [6] | outcome [7] | outcome [8]
COc1ccc2nccc([C@@H](O)CN3CCC(NCCOc4ccc(F)cc4F)CC3)c2c1 | 68% (active) | 13% | -5 | 101% (active) | inactive | inactive | inactive | inactive
COc1ccc2ncc(F)c([C@@H](O)CN3CCC(NCc4ccc5c(c4)NCCS5)CC3)c2n1 | 69% (active) | 77% (active) | -3 | 99% (active) | inactive | inactive | inactive | inactive
CCn1c(SCc2ccc(F)cc2)nc2sc3c(c2c1=O)CCN(C)C3 | 81% (active) | 2% | 3 | 95% (active) | inactive | inactive | inactive | inactive
CC(C)N1CCN(C(=O)c2ccc(CNCCCN3CCN(c4ccccc4C(F)(F)F)CC3)s2)CC1 | 42% | 32% | -7 | 98% (active) | inactive | inactive | inactive | inactive
Cc1noc(-c2cccs2)c1C(=O)NC(C)c1cccc2ccccc12 (stereo not drawn) | 95% (active) | -2% | -4 | 97% (active) | inactive | inactive | inactive | inactive
CN1CCC(C(=O)Nc2ccc(-c3ccc(-c4nc5ccccc5[nH]4)cc3)cc2)CC1 | 94% (active) | 28% | 5 | 101% (active) | inactive | inactive | inactive | inactive
Nc1c2c(nc3ccc(C(=O)Nc4cc(I)c(O)c(I)c4)cc13)CCCC2 | 64% (active) | 14% | 0 | 96% (active) | inactive | inactive | inactive | inactive
COC(=O)C1=C(C)NC2=C(C(=O)CC(c3ccc(OC)c(OC)c3)C2)C1c1cccc(O)c1 (stereo not drawn) | 69% (active) | 2% | 5 | 99% (active) | inactive | inactive | inactive | inactive
CN1CCN(CCCCCNc2c3ccccc3nc3ccccc23)CC1 | -8% | 57% (active) | 5 | 99% (active) | inactive | inactive | inactive | inactive
CCOCCCNc1nc2cc(OC)c(OC)cc2c2nc(-c3ccccc3)nn12 | 98% (active) | 10% | -3 | 96% (active) | inactive | inactive | inactive | inactive
COc1cc(N(Cc2ccc(F)cc2)C(=O)c2ccc(-c3ccccc3)cc2)ccc1OCCN1CCCC1 | 4% | 11% | -4 | 93% (active) | inactive | inactive | inactive | inactive
Cc1cc(F)ccc1C1CCN(CCCCNC(=O)c2ccc(NC(=O)c3ccc(Cl)cc3)cc2)CC1 | 79% (active) | 19% | 0 | 101% (active) | inactive | inactive | inactive | inactive
O=C(N[C@H]1CCN(CCc2ccc(O[C@H]3CCNC3)c(Cl)c2)C1)c1ccc(Cl)c(Cl)c1 | -1% | 26% | 2 | 101% (active) | inactive | inactive | inactive | inactive
O=c1cc(NCCCNC2CCOc3c(Cl)cccc32)[nH]c2ccccc12 (stereo not drawn) | 27% | -3% | 3 | 96% (active) | inactive | inactive | inactive | inactive
CN(C)CCOc1ccc(NC(=O)NC(C)(C)c2nc(-c3ccc(Cl)c(O)c3)c(-c3ccncc3)[nH]2)cc1 | 98% (active) | 22% | 5 | 98% (active) | inactive | inactive | inactive | inactive
O=C(NCCCCN1CCC(c2ccc3c(c2OCCN2CCCC2)CCCC3)CC1)c1ccc(-c2ccc(C(F)(F)F)cc2)cc1 | 81% (active) | 25% | -6 | 100% (active) | inactive | inactive | inactive | inactive
COc1cc(CCN=C(N)/C=C/c2ccc(Cl)cc2)ccc1Cl | 16% | 68% (active) | 3 | 100% (active) | inactive | inactive | inactive | inactive
CCOc1cc(Cc2cnc(N)nc2N)cc(OCC)c1O | -1% | 6% | 3 | 89% (active) | inactive | inactive | inactive | inactive
O=C(/C=C/c1ccc(Cl)c(Cl)c1)NCCCCCN1CCC(CCNC(=O)/C=C/c2cc(C(F)(F)F)ccc2F)CC1 | 46% | 25% | -5 | 98% (active) | inactive | inactive | inactive | inactive
O=C(NC(=O)c1ccccc1O)c1ccccc1O | 79% (active) | -5% | -2 | 97% (active) | inactive | inactive | inactive | inactive
